{
  "source": "ChEMBL document CHEMBL1201862",
  "about": "“PubChem BioAssay data set” (2004)",
  "molecular_target": "Huntingtin (Homo sapiens) (UniProt P42858)",
  "sequence (P42858 whole entry)": "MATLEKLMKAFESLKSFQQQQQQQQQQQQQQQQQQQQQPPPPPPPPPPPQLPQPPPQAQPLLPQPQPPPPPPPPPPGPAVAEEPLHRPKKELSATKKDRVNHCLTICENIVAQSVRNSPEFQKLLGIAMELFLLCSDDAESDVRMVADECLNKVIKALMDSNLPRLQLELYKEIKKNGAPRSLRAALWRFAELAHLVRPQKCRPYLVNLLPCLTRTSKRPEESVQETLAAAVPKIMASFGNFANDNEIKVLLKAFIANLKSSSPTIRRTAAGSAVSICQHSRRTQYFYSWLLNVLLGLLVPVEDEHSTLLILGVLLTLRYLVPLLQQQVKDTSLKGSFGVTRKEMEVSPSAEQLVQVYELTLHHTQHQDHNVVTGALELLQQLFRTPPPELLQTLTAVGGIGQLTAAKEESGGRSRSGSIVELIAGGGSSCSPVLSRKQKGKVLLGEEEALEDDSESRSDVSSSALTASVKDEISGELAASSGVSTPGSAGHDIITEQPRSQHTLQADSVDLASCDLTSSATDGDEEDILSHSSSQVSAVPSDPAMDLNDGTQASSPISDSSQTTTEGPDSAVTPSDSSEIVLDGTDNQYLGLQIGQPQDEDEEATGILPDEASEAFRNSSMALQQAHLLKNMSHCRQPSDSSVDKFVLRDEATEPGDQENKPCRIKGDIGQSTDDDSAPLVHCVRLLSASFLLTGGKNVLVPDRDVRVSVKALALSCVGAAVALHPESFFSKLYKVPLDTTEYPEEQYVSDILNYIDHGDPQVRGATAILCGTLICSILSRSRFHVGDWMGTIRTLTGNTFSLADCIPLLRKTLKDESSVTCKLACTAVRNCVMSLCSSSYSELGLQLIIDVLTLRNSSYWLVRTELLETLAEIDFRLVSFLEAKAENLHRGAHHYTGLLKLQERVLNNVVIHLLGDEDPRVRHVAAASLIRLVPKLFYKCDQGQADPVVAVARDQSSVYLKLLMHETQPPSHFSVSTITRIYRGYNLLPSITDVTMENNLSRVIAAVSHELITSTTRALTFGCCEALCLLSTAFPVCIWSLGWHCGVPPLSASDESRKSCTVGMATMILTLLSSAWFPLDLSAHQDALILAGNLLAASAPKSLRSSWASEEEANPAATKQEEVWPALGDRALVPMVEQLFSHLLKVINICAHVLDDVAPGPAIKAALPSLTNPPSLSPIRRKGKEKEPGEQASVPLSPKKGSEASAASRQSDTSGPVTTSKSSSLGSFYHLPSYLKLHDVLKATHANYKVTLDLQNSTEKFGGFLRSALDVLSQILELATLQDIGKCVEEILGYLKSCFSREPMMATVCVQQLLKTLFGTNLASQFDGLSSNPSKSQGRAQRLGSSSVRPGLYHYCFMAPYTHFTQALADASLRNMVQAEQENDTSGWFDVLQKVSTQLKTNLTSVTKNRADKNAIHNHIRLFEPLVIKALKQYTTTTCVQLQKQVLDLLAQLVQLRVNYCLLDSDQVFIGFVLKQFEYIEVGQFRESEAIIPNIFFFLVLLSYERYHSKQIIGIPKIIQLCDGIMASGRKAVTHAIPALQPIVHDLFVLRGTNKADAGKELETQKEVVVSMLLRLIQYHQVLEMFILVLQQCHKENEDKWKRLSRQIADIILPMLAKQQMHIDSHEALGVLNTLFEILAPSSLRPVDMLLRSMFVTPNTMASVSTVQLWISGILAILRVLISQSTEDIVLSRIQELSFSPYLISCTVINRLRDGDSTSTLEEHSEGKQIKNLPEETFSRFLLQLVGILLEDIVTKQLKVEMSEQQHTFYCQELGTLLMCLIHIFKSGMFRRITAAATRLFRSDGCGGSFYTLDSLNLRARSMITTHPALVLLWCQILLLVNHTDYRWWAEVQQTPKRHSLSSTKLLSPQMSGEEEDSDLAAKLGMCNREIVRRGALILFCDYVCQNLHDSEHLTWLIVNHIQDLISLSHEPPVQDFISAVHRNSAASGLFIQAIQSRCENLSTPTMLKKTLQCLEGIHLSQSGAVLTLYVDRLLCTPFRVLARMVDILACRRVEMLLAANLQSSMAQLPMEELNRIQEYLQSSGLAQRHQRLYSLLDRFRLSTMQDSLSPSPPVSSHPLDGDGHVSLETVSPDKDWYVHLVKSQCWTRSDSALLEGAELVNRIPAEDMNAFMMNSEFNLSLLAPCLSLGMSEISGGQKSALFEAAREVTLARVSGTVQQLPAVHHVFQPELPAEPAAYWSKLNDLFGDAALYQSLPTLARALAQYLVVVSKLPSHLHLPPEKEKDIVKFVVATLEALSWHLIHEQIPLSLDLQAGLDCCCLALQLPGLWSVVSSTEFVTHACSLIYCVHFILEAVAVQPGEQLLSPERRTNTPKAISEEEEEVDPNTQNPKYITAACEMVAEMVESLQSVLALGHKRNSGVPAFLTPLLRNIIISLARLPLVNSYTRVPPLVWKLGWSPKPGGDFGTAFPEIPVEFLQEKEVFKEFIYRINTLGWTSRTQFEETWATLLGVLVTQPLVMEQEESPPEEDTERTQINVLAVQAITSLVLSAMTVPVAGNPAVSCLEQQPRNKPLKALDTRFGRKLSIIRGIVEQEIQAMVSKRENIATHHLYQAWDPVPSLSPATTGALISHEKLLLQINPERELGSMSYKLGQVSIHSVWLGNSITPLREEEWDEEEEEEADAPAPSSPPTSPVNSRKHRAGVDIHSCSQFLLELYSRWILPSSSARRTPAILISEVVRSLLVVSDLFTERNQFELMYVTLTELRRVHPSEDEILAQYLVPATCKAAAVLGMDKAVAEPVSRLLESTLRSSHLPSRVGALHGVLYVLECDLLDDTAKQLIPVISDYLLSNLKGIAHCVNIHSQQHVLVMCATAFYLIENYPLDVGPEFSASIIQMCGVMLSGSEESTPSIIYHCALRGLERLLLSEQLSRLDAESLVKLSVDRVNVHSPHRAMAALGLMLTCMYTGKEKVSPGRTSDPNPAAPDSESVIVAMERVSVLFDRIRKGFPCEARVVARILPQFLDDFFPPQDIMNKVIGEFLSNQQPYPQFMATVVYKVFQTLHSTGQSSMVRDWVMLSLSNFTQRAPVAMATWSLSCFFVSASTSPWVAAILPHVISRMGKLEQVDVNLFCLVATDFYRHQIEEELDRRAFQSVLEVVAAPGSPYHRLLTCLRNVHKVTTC",
  "assay": "qHTS Assay Multiplex Screening to Identify Dual Action Probes in a Cell Model of Huntington: Cytoprotection (Protease release). [Related pubchem assays: 1482, 1471, 1688 ]; call rule not given here",
  "type": "functional",
  "note": "These assays gave more results; the selection is not random.",
  "data": [
    {"smiles": "COC[C@@H]([C@H](O)[C@H](O)C(=O)NCC[C@H](C)c1nc(/C=C/C[C@@H]2O[C@]3(C[C@@H](O)[C@@H]2C)O[C@H]([C@H](C[C@H](O)[C@H](C)[C@H](O)[C@H](C)/C=C(C)/C(C)=C/C=C/C(C)=C\\C#N)OC)[C@H](OP(=O)(O)O)C3(C)C)co1)N(C)C", "values": [
      {"measurement": "Potency", "value": "1120 nM (active)"}
    ]}
  ]
}
